From PubChem BioAssay
Only a selection was taken, and hits are over-represented in it overall.
Hedgehog inh: blocks Sonic Hedgehog signaling. inhibition, % (no concentration beside the values). 22,000 compounds, 2.1% hits. AID 2313. Shh-LIGHT2 Gli-luciferase reporter, 30 h;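 active = mean inhibition across valid replicates above about 65%, limit read from the data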;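 also: pathway switched on by Shh-conditioned medium diluted 1 in 25 in low serum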
PD-1 reverse act: activators reversing PD-1 mediated T-cell inhibition. primary human CD4 T cells, PD-L1 beads, CellTiter-Glo 96 h. activation, % (no concentration beside the values). 29,000 tested, under 10 active; call rule not given here;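 also: 0% = median vehicle wells and 100% = positive control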
MITF inhib: inhibitors of MITF | AID 2240 | TRPM1 promoter luciferase, luminescence, 24 h | 37,000 compounds, 0.28% hits | inhibition, % (concentration not given with the values); in the data active = inhibition above about 85%;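 also: human melanocyte line stably carrying TRPM1 promoter luciferase reporter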
Starred values were filed as active, the others as inactive; ? = inconclusive; / = not tested or not shown.

SMILES | Hedgehog inh | PD-1 reverse act | MITF inhib
O=C(c1cccs1)n1nc(-c2ccc(Cl)cc2)nc1NCc1ccco1 | / | 1.9 | -73.0
C[C@@H]1CN([C@@H](C)CO)C(=O)c2cc(NC(=O)Nc3ccc(F)cc3)ccc2O[C@@H]1CN(C)Cc1ccccc1 | / | / | 7.6
C=C(C)C(=O)O[C@H]1[C@H]2C(=C)C(=O)O[C@@H]2C[C@@H](C)/C=C/C(=O)[C@](C)(O)[C@@H]1OC(=O)C(=C)C | 3.3 | -10.8 | ?
CC1(C)CC[C@]2(C(=O)O[C@@H]3O[C@H](CO)[C@@H](O)[C@H](O)[C@H]3O)CC[C@]3(C)C(=CCC4[C@@]5(C)CC[C@H](O[C@@H]6O[C@H](CO)[C@@H](O)[C@H](O[C@@H]7O[C@H](CO)[C@@H](O)[C@H](O)[C@H]7O)[C@H]6O[C@@H]6O[C@H](CO)[C@H](O)[C@H](O)[C@H]6O)C(C)(C)C5CC[C@]43C)[C@@H]2C1 (stereo partly drawn) | -3.6 | / | /
C[C@@H]1CN([C@@H](C)CO)C(=O)c2cccc(NC(=O)c3ccc(-c4nccs4)cc3)c2O[C@H]1CN(C)Cc1ccc(Oc2ccccc2)cc1 | 27.9 | -1.0 | 59.8
Cc1c(-c2ccccc2)[n+](=O)c(-c2ccc(Br)cc2)c(C)n1[O-] | 66.8* | 0.2 | 8.9
Cc1ccc(S(=O)(=O)/C=C/C#N)cc1 | 98.1* | -59.9 | 88.9*
O=C1/C(=C/c2ccc(-c3nn[nH]n3)cc2)C(c2ccccc2)Oc2ccccc21 (stereo not drawn) | 73.8* | -9.4 | 10.8
C[C@@H]1CCCCO[C@@H](CN(C)C(=O)Nc2ccc(C(F)(F)F)cc2)[C@@H](C)CN([C@H](C)CO)C(=O)c2cc(NS(=O)(=O)c3cccs3)ccc2O1 | 82.5* | -8.1 | 25.1
C[C@@H]1CN([C@H](C)CO)C(=O)c2cccc(NC(=O)C3CCOCC3)c2O[C@H]1CN(C)Cc1ccc(Cl)c(Cl)c1 | 70.4* | -4.0 | 1.5
CC(C)OC(=O)CSc1nnc(-c2ccccc2F)n1-c1ccccc1 | / | 0.8 | -4.0
CCC(C)C1NC(=O)C(CC(C)C)NC(=O)C(CC(=O)O)NC(=O)C(C(C)C)NC(=O)C(CC(C)C)NC(=O)C(CC(C)C)NC(=O)C(CCC(N)=O)NC(=O)CC(CCCCCCCCCC(C)C)OC1=O (stereo not drawn) | 76.8* | / | /
C[C@@H]1CCCCO[C@@H](CN(C)S(C)(=O)=O)[C@@H](C)CN([C@H](C)CO)C(=O)c2cc(NS(=O)(=O)c3ccc(F)cc3)ccc2O1 | 74.4* | 1.3 | 0.7
CC1=CC(C)(C)N(S(=O)(=O)c2ccc(C)cc2)c2ccccc21 | 67.7* | -8.9 | 59.4
C=C(C)C(O)Cc1c(OC)cc2oc(=O)ccc2c1OC (stereo not drawn) | -5.9 | 0.9 | -1.5
O=S(=O)(c1ccc(Cl)cc1)N1CCc2ccccc21 | 80.9* | -9.4 | 48.2
OCCCc1n[nH]c(=S)n1-c1ccccc1 | / | 1.5 | -15.8
COc1cc(-c2ccccn2)nc(/C=N/O)c1S(C)=O (stereo not drawn) | 82.8* | / | /
C[C@@H]1CCCCO[C@H](CN(C)C(=O)Nc2ccc(C(F)(F)F)cc2)[C@@H](C)CN([C@H](C)CO)C(=O)c2cc(NS(=O)(=O)c3ccc(F)cc3)ccc2O1 | 30.7 | / | 40.6
Cc1ccc(S(=O)(=O)N(C)C[C@H]2Oc3c(NC(=O)c4ccc(-c5nccs5)cc4)cccc3C(=O)N([C@@H](C)CO)C[C@H]2C)cc1 | 1.5 | -1.0 | 13.1
COc1ccccc1NC(=O)CSC1=NCCS1 | / | 0.8 | -9.9
C[C@@H]1CN([C@H](C)CO)C(=O)Cc2cc(NC(=O)C3CCCCC3)ccc2O[C@@H]1CN(C)C | / | / | -17.6
O=C1CC(c2ccccc2)Oc2ccccc21 (stereo not drawn) | -30.3 | / | -4.0
C=C(C)C(=O)O[C@H]1[C@H]2C(=C)C(=O)O[C@@H]2C[C@@H](C)[C@@H]2O[C@@H]2C(=O)[C@](C)(O)[C@@H]1OC(C)=O | 85.0* | -19.7 | -9.9
COc1ccc(OC)c(-n2c(=S)[nH]c3cc(C(=O)Nc4ccc(C)c(Cl)c4)ccc3c2=O)c1 | -29.9 | -0.3 | 0.4
SMILES | Hedgehog inh | PD-1 reverse act | MITF inhib
C[C@@H]1CN([C@@H](C)CO)C(=O)c2cc(NC(=O)Nc3ccc(C(F)(F)F)cc3)ccc2O[C@H]1CN(C)C(=O)Nc1ccccc1 | 5.4 | 2.1 | 10.5
C[C@H]1CN([C@@H](C)CO)C(=O)Cc2cc(NS(C)(=O)=O)ccc2O[C@@H]1CN(C)S(=O)(=O)c1cn(C)cn1 | -20.0 | 0.4 | -39.8
COc1ccc([N+](=O)[O-])cc1NC(=O)CN(c1ccc(Cl)cc1C)S(C)(=O)=O | / | 1.4 | 21.9
C[C@@H]1CCCCO[C@@H](CN(C)C(=O)CCCN(C)C)[C@@H](C)CN([C@H](C)CO)C(=O)c2cc(NC(=O)C3CCCCC3)ccc2O1 | / | 0.3 | -4.7
O=C(NCCCc1ccccc1)N1c2ccccc2Sc2ccccc21 | 51.6 | 0.3 | 66.7
c1ccc2oc(CCCc3nc4ccccc4o3)nc2c1 | -7.5 | -0.1 | -29.7
C[C@@H]1CN([C@@H](C)CO)C(=O)c2cc(NC(=O)c3ccncc3)ccc2O[C@H]1CN(C)S(C)(=O)=O | -18.4 | 0.6 | 7.4
CN(C)c1ccc(C(=C2C=CC(=[N+](C)C)C=C2)c2ccc(N(C)C)cc2)cc1 | 97.1* | / | 108.6*
CSc1nnc(-c2ccccc2)n1-c1ccccc1 | -16.1 | 0.7 | -8.7
C[C@H](CO)N1C[C@H](C)[C@@H](CN(C)S(=O)(=O)c2cccs2)Oc2c(NC(=O)c3ccc(-c4nccs4)cc3)cccc2C1=O | 40.4 | / | -11.7
N#CC1CN(CCc2ccccc2)CN(CCc2ccccc2)C1 | 68.6* | -6.2 | 18.9
C[C@H](CO)N1C[C@H](C)[C@H](CN(C)Cc2ccc(Cl)c(Cl)c2)Oc2c(NS(=O)(=O)c3ccccc3)cccc2C1=O | 82.2* | / | 1.0
COc1ccccc1NC(=O)CNC(=O)c1ccccc1F | / | / | -25.9
COc1ccc(NC(=O)CNS(=O)(=O)c2c(C)cc(C)cc2C)c(OC)c1 | / | 3.8 | 1.0
C[C@@H]1CCCCO[C@H](CN(C)C(=O)Nc2ccc(C(F)(F)F)cc2)[C@@H](C)CN([C@H](C)CO)C(=O)c2cc(NS(=O)(=O)c3cccs3)ccc2O1 | / | -0.4 | 48.4
C[C@@H]1CCCCO[C@H](CN(C)C(=O)CCCN(C)C)[C@@H](C)CN([C@H](C)CO)C(=O)c2cc(NC(=O)CCC(F)(F)F)ccc2O1 | 77.4* | / | -3.9
C[C@H]1CN([C@@H](C)CO)C(=O)c2cc(N(C)C)ccc2O[C@@H]1CN(C)Cc1ccc(-c2ccccc2)cc1 | -14.1 | -1.0 | 0.5
C[C@H](CO)N1C[C@H](C)[C@@H](CN(C)S(=O)(=O)c2ccc(Cl)cc2)Oc2c(NC(=O)c3ccncc3)cccc2C1=O | -1.4 | 0.1 | -14.5
